Data reported in PubChem BioAssay (NCI).
The panel holds about 83,000 compounds, 20% with a hit somewhere; the sample as a whole holds those more often.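 Note: values are percent growth. 100 is the growth of untreated cells, values between 100 and 0 indicate rising inhibition; between -100 and 0 indicates cell death.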 A number with no mark means an inactive call. Calls of active or inactive are those of the source. The calls were made as follows: active = growth percent below 10; inactive = the rest.

Columns and labels:
Test in all cases: NCI-60 one-dose screen, 48 h (100 = growth as untreated, 0 = no growth, -100 = all killed)
Conditions in all cases: 10 µM unless noted
NCI-H23 lung = system: NCI-H23 lung
NCI-H226 lung = system: NCI-H226 lung
NCI-H322M lung = system: NCI-H322M lung
HOP-62 NSCLC = system: HOP-62 NSCLC
NCI-H460 lung = system: NCI-H460 lung
HOP-92 NSCLC = system: HOP-92 NSCLC
NCI-H522 lung = system: NCI-H522 lung
A549/ATCC NSCLC = system: A549/ATCC NSCLC
786-0 renal = system: 786-0 renal
COLO 205 colon = system: COLO 205 colon
DU-145 prostate = system: DU-145 prostate
K-562 leukemia = system: K-562 leukemia
MALME-3M melanoma = system: MALME-3M melanoma
MDA-MB-231 breast = system: MDA-MB-231 breast
RXF 393 renal = system: RXF 393 renal
SF-268 CNS = system: SF-268 CNS
SF-295 CNS = system: SF-295 CNS
SF-539 CNS = system: SF-539 CNS
UACC-257 melanoma = system: UACC-257 melanoma
M14 melanoma = system: M14 melanoma

Which growth (NCI-H23 lung) does the source give for `CCN(CC)CCN1C(=O)c2c(c(C)c3c(oc4cc(OC)ccc43)c2C)C1=O` here?
The growth was 95.9%.

And the growth (NCI-H226 lung)?
Its growth is 27.8%.

What about the growth (NCI-H322M lung) of the same molecule?
The growth was 85.3%.

And the growth (HOP-62 NSCLC)?
Its growth is 95.9%.

And the growth (NCI-H460 lung)?
Its growth is 44.7%.

What about the growth (HOP-92 NSCLC) of the same molecule?
The growth was 100%.

What about the growth (NCI-H522 lung) of the same molecule?
Its growth is 91.9%.

And the growth (A549/ATCC NSCLC)?
Its growth is 104%.

What about the growth (786-0 renal) of the same molecule?
The growth was -74% (active).

What about the growth (COLO 205 colon) of the same molecule?
Its growth is 99.1%.

And the growth (DU-145 prostate)?
Its growth is 75.1%.

What about the growth (K-562 leukemia) of the same molecule?
The growth was -29.2% (active).

What about the growth (MALME-3M melanoma) of the same molecule?
The growth was 102%.

What about the growth (MDA-MB-231 breast) of the same molecule?
The growth was 58.4%.

And the growth (RXF 393 renal)?
The growth was 73.1%.

What about the growth (SF-268 CNS) of the same molecule?
The growth was 89.6%.

What about the growth (SF-295 CNS) of the same molecule?
Its growth is 89.4%.

And the growth (SF-539 CNS)?
The growth was 70.6%.

And the growth (UACC-257 melanoma)?
The growth was 127%.

And the growth (M14 melanoma)?
Its growth is 98.9%.

For `COc1ccc(S(=O)(=O)NC2c3ccccc3CC2O)cc1OC` (stereo not given), which growth (NCI-H23 lung) is on record?
Its growth is 103%.

What about the growth (NCI-H226 lung) of the same molecule?
The growth was 102%.

And the growth (NCI-H322M lung)?
Its growth is 109%.

What about the growth (HOP-62 NSCLC) of the same molecule?
Its growth is 102%.

And the growth (NCI-H460 lung)?
Its growth is 109%.

What about the growth (HOP-92 NSCLC) of the same molecule?
Its growth is 109%.

What about the growth (NCI-H522 lung) of the same molecule?
The growth was 99%.

And the growth (A549/ATCC NSCLC)?
Its growth is 102%.

And the growth (786-0 renal)?
Its growth is 104%.

What about the growth (COLO 205 colon) of the same molecule?
The growth was 119%.

And the growth (DU-145 prostate)?
The growth was 111%.

And the growth (K-562 leukemia)?
The growth was 102%.

And the growth (MALME-3M melanoma)?
Its growth is 110%.

And the growth (MDA-MB-231 breast)?
The growth was 112%.

And the growth (RXF 393 renal)?
Its growth is 117%.

What about the growth (SF-268 CNS) of the same molecule?
Its growth is 93.6%.

What about the growth (SF-295 CNS) of the same molecule?
Its growth is 98.3%.

What about the growth (SF-539 CNS) of the same molecule?
The growth was 101%.

What about the growth (UACC-257 melanoma) of the same molecule?
Its growth is 111%.

And the growth (M14 melanoma)?
The growth was 99.1%.

What does the source list for `COc1cccc(CNc2nnc(C)c(C)n2)c1O`?
growth (NCI-H23 lung): 96.5%; growth (NCI-H226 lung): 89.1%; growth (NCI-H322M lung): 108%; growth (HOP-62 NSCLC): 95.6%; growth (NCI-H460 lung): 102%; growth (HOP-92 NSCLC): 81.2%; growth (NCI-H522 lung): 90.7%; growth (A549/ATCC NSCLC): 93.7%; growth (786-0 renal): 104%; growth (COLO 205 colon): 109%; growth (DU-145 prostate): 108%; growth (K-562 leukemia): 102%; growth (MALME-3M melanoma): 108%; growth (MDA-MB-231 breast): 96.3%; growth (RXF 393 renal): 123%; growth (SF-268 CNS): 100%; growth (SF-295 CNS): 97%; growth (SF-539 CNS): 99.7%; growth (UACC-257 melanoma): 95%; growth (M14 melanoma): 101%

How did the growth (NCI-H23 lung) turn out when `COc1cc2ncnc(Nc3ccc(S(=O)(=O)Nc4cc(C)on4)cc3)c2cc1OCCCN1CCOCC1` was run?
Its growth is 100%.

And the growth (NCI-H226 lung)?
The growth was 94%.

What about the growth (NCI-H322M lung) of the same molecule?
Its growth is 101%.

And the growth (HOP-62 NSCLC)?
Its growth is 95.8%.

What about the growth (NCI-H460 lung) of the same molecule?
The growth was 110%.

What about the growth (HOP-92 NSCLC) of the same molecule?
Its growth is 87.4%.

And the growth (NCI-H522 lung)?
Its growth is 96.8%.

And the growth (A549/ATCC NSCLC)?
Its growth is 95.3%.

And the growth (786-0 renal)?
The growth was 107%.

What about the growth (COLO 205 colon) of the same molecule?
Its growth is 106%.

What about the growth (DU-145 prostate) of the same molecule?
The growth was 108%.

What about the growth (K-562 leukemia) of the same molecule?
The growth was 102%.

And the growth (MALME-3M melanoma)?
Its growth is 95.3%.

What about the growth (MDA-MB-231 breast) of the same molecule?
Its growth is 105%.

What about the growth (RXF 393 renal) of the same molecule?
Its growth is 102%.

What about the growth (SF-268 CNS) of the same molecule?
Its growth is 98.1%.

And the growth (SF-295 CNS)?
Its growth is 97.7%.

What about the growth (SF-539 CNS) of the same molecule?
Its growth is 99.4%.

And the growth (UACC-257 melanoma)?
Its growth is 99.8%.

And the growth (M14 melanoma)?
The growth was 105%.

With `Cc1[nH]c(C(=O)Nc2ccc(C(N)=O)cc2OC(C)C)c(Cl)c1Cl` as the molecule, how does the growth (NCI-H23 lung) read?
Its growth is 97.6%.

What about the growth (NCI-H226 lung) of the same molecule?
The growth was 107%.

And the growth (NCI-H322M lung)?
The growth was 100%.

And the growth (HOP-62 NSCLC)?
Its growth is 92.7%.

What about the growth (NCI-H460 lung) of the same molecule?
Its growth is 85.1%.

And the growth (HOP-92 NSCLC)?
Its growth is 73.3%.

What about the growth (NCI-H522 lung) of the same molecule?
Its growth is 91.7%.

And the growth (A549/ATCC NSCLC)?
Its growth is 100%.

What about the growth (786-0 renal) of the same molecule?
The growth was 102%.

And the growth (COLO 205 colon)?
Its growth is 115%.

What about the growth (DU-145 prostate) of the same molecule?
The growth was 101%.

What about the growth (K-562 leukemia) of the same molecule?
The growth was 79.9%.

What about the growth (MALME-3M melanoma) of the same molecule?
The growth was 101%.

What about the growth (MDA-MB-231 breast) of the same molecule?
Its growth is 91.4%.

And the growth (RXF 393 renal)?
Its growth is 133%.

What about the growth (SF-268 CNS) of the same molecule?
Its growth is 97.5%.

What about the growth (SF-295 CNS) of the same molecule?
Its growth is 104%.

And the growth (SF-539 CNS)?
The growth was 92.8%.

And the growth (UACC-257 melanoma)?
The growth was 106%.

What about the growth (M14 melanoma) of the same molecule?
Its growth is 108%.

`C=CCNc1nc(O)c(/C=C2\C=Nc3ncccc32)s1` was tested. Which growth (NCI-H23 lung) did it give?
The growth was 6.83% (active).

What about the growth (NCI-H226 lung) of the same molecule?
Its growth is 10.7%.

What about the growth (NCI-H322M lung) of the same molecule?
Its growth is 10.2%.

What about the growth (HOP-62 NSCLC) of the same molecule?
The growth was -10.8% (active).

What about the growth (NCI-H460 lung) of the same molecule?
The growth was 2.18% (active).

What about the growth (HOP-92 NSCLC) of the same molecule?
The growth was -1.86% (active).

What about the growth (NCI-H522 lung) of the same molecule?
Its growth is -5.27% (active).

And the growth (A549/ATCC NSCLC)?
The growth was 13.2%.

And the growth (786-0 renal)?
Its growth is 4.4% (active).

And the growth (COLO 205 colon)?
The growth was -20.1% (active).

And the growth (DU-145 prostate)?
Its growth is 12.7%.

And the growth (K-562 leukemia)?
Its growth is 42.1%.

What about the growth (MALME-3M melanoma) of the same molecule?
Its growth is 40.2%.

What about the growth (MDA-MB-231 breast) of the same molecule?
Its growth is 19.8%.

And the growth (RXF 393 renal)?
The growth was -41.3% (active).

What about the growth (SF-268 CNS) of the same molecule?
The growth was -3.26% (active).

What about the growth (SF-295 CNS) of the same molecule?
Its growth is 13%.

And the growth (SF-539 CNS)?
The growth was -66.2% (active).

And the growth (UACC-257 melanoma)?
Its growth is 9.55% (active).

What about the growth (M14 melanoma) of the same molecule?
Its growth is 24.5%.

What does the source list for `COc1ccc(/C=C/C(=O)c2ccc(-n3cc(CN4CCN(c5cc6c(cc5F)c(=O)c(C(=O)O)cn6C5CC5)CC4)nn3)cc2)cc1`?
growth (NCI-H23 lung): 78.7%; growth (NCI-H226 lung): 67.3%; growth (NCI-H322M lung): 72.8%; growth (HOP-62 NSCLC): 75.6%; growth (NCI-H460 lung): 77.9%; growth (HOP-92 NSCLC): 66.6%; growth (NCI-H522 lung): 67.6%; growth (A549/ATCC NSCLC): 66.1%; growth (786-0 renal): 71.9%; growth (COLO 205 colon): 98.2%; growth (DU-145 prostate): 83.2%; growth (K-562 leukemia): 42.6%; growth (MALME-3M melanoma): 66.2%; growth (MDA-MB-231 breast): 67.2%; growth (RXF 393 renal): 64.2%; growth (SF-268 CNS): 56%; growth (SF-295 CNS): 94.9%; growth (SF-539 CNS): 50.8%; growth (UACC-257 melanoma): 78.7%; growth (M14 melanoma): 59%
